Source: PubChem BioAssay (National Center for Advancing Translational Sciences (NCATS))
a7 integrin act: qHTS for Activators of Integrin-Mediated Alleviation for Muscular Dystrophy; Potency, µM (titrated, usually from 38.3 µM), actives largely listed as activators; AID 624291, 2012; 350,000 tested, 0.064% active; alpha7betagal myoblasts, beta-gal FDG fluorescence, 48 h; active = well fitted activation curve with a large enough effect; inconclusive = small, poorly fitted or top-dose-only effect; inactive = no such curve, though single readings can be large or run the other way; also: nearly all actives have a fitted effect of over 60% in size
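alpha7betagal+/- myoblasts (passage 13, 250/well) treated 48 h at 37C with compounds at 1:260 dilution of DMSO stock. Lysed, then beta-galactosidase activity read as FDG fluorescence (ex 480/em 540) after 30 min, with pre-read for autofluorescence.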
DRD3 antagonist: qHTS of D3 Dopamine Receptor Antagonist: qHTS | AID 652054, 2013 | 360,000 tested, 2.5% active | max response, negative = inhibition, % | D3R cells, DiscoveRx beta-arrestin luminescence, antagonist mode; active compounds read low; in the data active = max response below about -50%; inconclusive = no clear call, values can overlap the other calls
Target sequence (P35462 whole entry, looked up): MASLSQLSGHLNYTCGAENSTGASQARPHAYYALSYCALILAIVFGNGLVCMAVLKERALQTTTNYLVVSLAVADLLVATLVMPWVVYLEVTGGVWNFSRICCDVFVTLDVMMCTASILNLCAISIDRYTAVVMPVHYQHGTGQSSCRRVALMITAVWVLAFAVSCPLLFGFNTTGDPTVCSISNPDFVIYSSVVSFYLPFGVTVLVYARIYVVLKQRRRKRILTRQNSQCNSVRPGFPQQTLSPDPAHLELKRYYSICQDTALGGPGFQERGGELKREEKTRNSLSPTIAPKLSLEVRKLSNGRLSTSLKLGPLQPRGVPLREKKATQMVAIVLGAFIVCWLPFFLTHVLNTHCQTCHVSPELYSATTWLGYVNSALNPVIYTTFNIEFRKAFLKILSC
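Cells expressing the human receptor were seeded at 1500 cells/well, incubated overnight at 37 degrees C in 5% CO2, then exposed to library compounds with dopamine controls for 90 minutes at 37 degrees C before luminescent detection.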
D3 ag: qHTS of D3 Dopamine Receptor Agonist: qHTS | D(3) dopamine receptor (Homo sapiens), P35462 | D3R DiscoveRx beta-arrestin cells, luminescence, 90 min | max activation, % | 410,000 tested, 0.58% active | AID 652048, 2013; in the data active = max activation above about 30%
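Cells at 1500/well, incubated overnight, then treated with pinned compounds (dopamine as control) for 90 min at 37 degrees C. DiscoveRx reagent added for 30 - 60 minutes at room temperature; luminescence read.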
Of the large screens only hits and unclear results are named; the others gave an inactive call; ! = not active in a repeat. The list is not random: actives were taken first. Their share in the collection is about 2.9%.

O=C(c1ccco1)N1CCN(Cc2nnc(-c3cccc(Cl)c3)o2)CC1	D3 ag 37
O=C(N/N=C/c1ccc(-c2ccccc2[N+](=O)[O-])o1)c1cccnc1	DRD3 antagonist -59
N#CCN1CCN(CC(=O)Nc2ccc(OCc3ccccc3)cc2)CC1	none
O=C(COc1ccccc1)Nc1nnc(S(=O)(=O)N2CCCCC2)s1	none
Fc1ccccc1C(c1nnnn1C1CCCC1)N1CCN(Cc2ccccc2)CC1 (stereo unspecified)	none
CCOC(=O)CSC1=C(C#N)C(=O)NC(c2ccc(OC)c(OC)c2)S1 (stereo unspecified)	DRD3 antagonist -67
O=C(CCN1CCN(Cc2ccccc2)CC1)NNC(=O)Nc1cccc([N+](=O)[O-])c1	DRD3 antagonist -50.5
COc1c(Br)cc(C(N)=O)cc1OCc1ccccc1	none
COc1ccc(OC)c(Nc2nc(=O)c3cccnc3s2)c1	none
CCOC(=O)C1=C(Cc2ccc(F)cc2)C(=O)c2ccccc2C1=O	DRD3 antagonist -100
C=CCn1cccc(/C=C/C(=O)c2ccc(C(C)(C)C)cc2)c1=S	DRD3 antagonist -59.7
Cc1ccccc1NS(=O)(=O)c1ccc2c(c1)n(C)c(=O)n2C	none
O=C(c1cc(Br)ccc1OC(F)F)N1CCN2CCCC2C1 (stereo unspecified)	none
CC(COc1ccccc1)NN (stereo unspecified)	D3 ag 67 (no result: a7 integrin act, DRD3 antagonist)
C(=N\Nc1nc(Nc2ccccc2)nc(N2CCOCC2)n1)/c1c[nH]c2ccccc12	DRD3 antagonist -62
COc1cc(OC)c2c(C)cc(=O)oc2c1C(CCN1CCOCC1)c1ccc2c(c1)OCO2 (stereo unspecified)	DRD3 antagonist -69
CCC(C)NC(=O)Nc1ccc(Br)cc1 (stereo unspecified)	none
Cc1c(S(=O)(=O)N2CCN(c3cccc(C(F)(F)F)c3)CC2)c(=O)n(C)c(=O)n1C	none
CSc1ccc(C(=O)C2CCCN(C(=O)Cn3cnnn3)C2)cc1 (stereo unspecified)	none
Cc1nn(-c2ccccc2)c2c1cc1c(=O)n(C)c(=O)nc-1n2-c1ccccc1F	none
O=C(NCC1COc2ccccc2O1)c1cccc(S(=O)(=O)N2CCOCC2)c1 (stereo unspecified)	DRD3 antagonist -61.4
CCOc1ccc(CN2CCN(C(=O)c3ccco3)CC2)cc1	none
Nc1nc(SCc2ccccc2Cl)nc2nc3c(cc12)CCCC3	none
CC(=O)N1CCN(c2ccc(Nc3ncnc4c3oc3ccccc34)cc2)CC1	DRD3 antagonist -64
CCOc1ccc(NC(=O)CN(C)C(=O)c2cccc(S(=O)(=O)N3CCN(C)CC3)c2)cc1OCC	none
COC(=O)CCC(=O)c1oc2ccccc2c1N	none
Cc1cccc(NC(=O)C(C)Sc2nc3ccccc3c(=O)n2CCCN2CCOCC2)c1 (stereo unspecified)	none
O=C1OC(CCl)CN1Cc1ccc([N+](=O)[O-])cc1 (stereo unspecified)	none
CCOC(=O)c1[nH]c(C)c(CCC(=O)NCc2ccc(C)cc2)c1C	none (no result: a7 integrin act, DRD3 antagonist)
O=C(Nc1ccccc1F)c1ccc(C(=O)c2ccccc2)cc1	DRD3 antagonist -72.9
C/C(=N\NC(=O)c1cccs1)c1ccc2ccccc2c1	a7 integrin act inconclusive
O=C(NCC1COc2ccccc2O1)c1ccc(Cl)c(S(=O)(=O)N2CCOCC2)c1 (stereo unspecified)	none
OC1(c2ccc(Cl)cc2)CCN(Cc2cn[nH]c2-c2ccc(F)cc2)CC1	DRD3 antagonist -98
OC(c1ccccc1)c1ccccc1CN1CCCNC1=S (stereo unspecified)	none
CCOc1ccccc1NC(=O)C1CC(=O)n2ncnc2N1 (stereo unspecified)	none
COc1ccc(C(CC(=O)O)NC(=O)Nc2ccccc2)cc1OC (stereo unspecified)	none
Cc1cc(C)cc(NS(=O)(=O)c2c(C)nc3scc(C)n3c2=O)c1	none (no result: a7 integrin act, DRD3 antagonist)
Cc1[nH]c2ccccc2c1CN1CCN(c2ccccn2)CC1	DRD3 antagonist -67
O=C(NCC(c1cccs1)N1CCOCC1)c1cn(-c2ccccc2)nc1-c1ccc(F)cc1 (stereo unspecified)	none
Brc1ccc2c(c1)-c1ccccc1C1=NCCN12	none
COc1ccc(-c2oc(=O)c3cc(OC)c(OC)cc3c2-c2cc(F)cc(OC)c2)cc1	none
COc1ccc(S(=O)(=O)N(C)CC(=O)Nc2ccccc2OC)cc1	none
COCCSc1nnc(NC(=O)CCS(=O)(=O)c2ccccc2)s1	none
Cc1ccc(C2(c3ccc(C)cc3)CC2C(=O)Nc2ccc([N+](=O)[O-])cc2O)cc1 (stereo unspecified)	DRD3 antagonist -66
COC(C[C@H](O)C[C@@H](O)COCc1ccccc1)OC	DRD3 antagonist -107
CC(CCc1ccccc1)NC(=S)NC1CCCCC1 (stereo unspecified)	none
O=S(=O)(c1ccc(-c2csc(-c3cccnc3)n2)cc1)N1CCCCC1	none
Cc1c(F)cccc1NS(=O)(=O)c1ccc2c(c1)n(C)c(=O)c(=O)n2C	none
CC(C)(C)c1nnc(N/N=C/c2ccccc2)n(N)c1=O	none
CCN(CC)c1ccc(/C=N/n2nnnc2N)c(O)c1	none
O=C(NCCc1ccccc1)c1ccc(Cl)c([N+](=O)[O-])c1	none
Cc1cccc(C)c1NC(=O)CSc1nc(COc2ccccc2)nc2ccccc12	DRD3 antagonist inconclusive
Cc1nnc(NC(=O)c2ccccc2)s1	none (no result: a7 integrin act, DRD3 antagonist)
CCNC(=O)C1(C)CCN(C(=O)c2ccc(C(=O)OC)cc2)C1 (stereo unspecified)	none (no result: a7 integrin act)
COc1cc(/C=C(/C(=O)c2cccs2)c2nc3ccccc3[nH]2)cc(OC)c1O	DRD3 antagonist -100
Cc1cccc2c1N(CCCOc1ccccc1)C(=O)C2=O	DRD3 antagonist -50.2
S=C(Nc1ccccc1)NC1CCN(Cc2ccccc2)CC1	DRD3 antagonist -77
OC(CSc1c(Cl)cccc1Cl)CN1CCN(c2ccc(F)cc2)CC1 (stereo unspecified)	DRD3 antagonist -88.6
CCOC(=O)CSc1nc2cc(OC)ccc2cc1C#N	none
Cc1ccccc1S(=O)(=O)/N=C(/Nc1c(C)n(C)n(-c2ccccc2)c1=O)c1ccccc1	none
COc1cc(OC)c(OC)cc1CN1CCc2nc(N3CCN(C)CC3)ncc2C1	none (no result: a7 integrin act, DRD3 antagonist)
COc1cc2c(C#CCCO)c(-c3ccsc3)oc(=O)c2cc1OC	none
O=C(CSc1cc(Cl)ccc1Cl)NC1CCCc2ccccc21 (stereo unspecified)	none
CCOC(=O)C(C)n1cnc2scc(-c3ccc(C)cc3)c2c1=O (stereo unspecified)	DRD3 antagonist inconclusive
O=C(COC(=O)c1ccc2c(c1[N+](=O)[O-])C(=O)c1ccccc1C2=O)NC1CC1	DRD3 antagonist -64.0
CSc1cccc(NC(=S)N(CCCN2CCCC2)Cc2cccs2)c1	DRD3 antagonist -64
CCc1ccc(-c2cc3c(=O)n(CC(=O)NCCCN4CCC(Cc5ccccc5)CC4)nc(C)n3n2)cc1	none
